Assay results reported in PubChem BioAssay.
The source made the active and inactive calls. Unless noted, how the calls were made is not given here.

Assays:
[1] = HepG2 liver cancer cell viability effects, profiling panel, resazurin fluorescence, 24 h, PK04 Diversity Set (AID 1172); conditions: higher = more signal; further: test concentration not given here
[2] = basal S. cerevisiae growth modulation, no modifier, primary screen, OD600, strain BY4716, 24 h, basal condition (AID 1173); conditions: OD600, 24 h, higher = more signal, called active from +8 up or from −8 down
[3] = MM1S myeloma cell viability, profiling panel, resazurin fluorescence, basal, 24 h, PK04 Diversity Set (AID 1174); conditions: higher = more signal, called active from +8 up or from −8 down;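 further: MM1S multiple myeloma cell line; test concentration not given here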
[4] = target: Dihydroorotate dehydrogenase (quinone), mitochondrial (Plasmodium falciparum (isolate 3D7)) (UniProt Q08210); assay: PfDHODH enzyme inhibitors, primary screen, biochemical, C-terminal His tag, absorbance 600 nm (AID 1175); conditions: DCIP absorbance 600 nm, higher = more signal, called active from +8 up or from −8 down;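 further: recombinant parasite enzyme with a five histidine tag at its C terminus; test concentration not given here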
[5] = P. aeruginosa biofilm formation inhibitors, primary screen, strain PAO1, LB-PBS medium, absorbance 600 nm (AID 1176); further: test concentration not given here; conditions: P. aeruginosa PAO1 growth/biofilm, A600, 12 h; higher = more signal
[6] = S. cerevisiae RM11-1a growth modifiers, primary screen, strain RM11-1a, OD600, basal, 24 h (AID 1177); conditions: OD600, 24 h, higher = more signal, called active from +8 up or from −8 down;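 further: cultures grown under basal conditions with no added stressor; test concentration not given here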
[7] = E. coli acrAB mutant growth effects, primary screen, E. coli filamentation inducers, strain DRC39, OD650, 24 h (AID 1178); conditions: higher = more signal, called active from +8 up or from −8 down;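 further: growth measured as culture turbidity by optical density at 650 nm; test concentration not given here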
[8] = E. coli acrAB mutant growth effects, primary screen, E. coli filamentation inducers, strain DRC39, OD650, 48 h (AID 1179);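 further: screen aims at cell division blockers that make cells filament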; conditions: E. coli DRC39 delta-acrAB growth, higher = more signal, called active from +8 up or from −8 down
[9] = RPMI8226 myeloma cell viability, profiling panel, resazurin fluorescence, basal, 24 h, PK04 Diversity Set (AID 1180); conditions: higher = more signal;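 further: RPMI8826 multiple myeloma cell line at 5000 cells per well; test concentration not given here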
[10] = target: E3 ubiquitin-protein ligase XIAP (Homo sapiens) (UniProt P98170); assay: XIAP binders, primary screen, biophysical, small-molecule microarray, fluorescence 635 nm (AID 1181); conditions: small-molecule microarray binding, higher = more signal;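 further: score merges 667 nm emission and signal to noise over triplicate slides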
E3 ubiquitin-protein ligase XIAP (Homo sapiens), sequence (P98170 whole entry, looked up): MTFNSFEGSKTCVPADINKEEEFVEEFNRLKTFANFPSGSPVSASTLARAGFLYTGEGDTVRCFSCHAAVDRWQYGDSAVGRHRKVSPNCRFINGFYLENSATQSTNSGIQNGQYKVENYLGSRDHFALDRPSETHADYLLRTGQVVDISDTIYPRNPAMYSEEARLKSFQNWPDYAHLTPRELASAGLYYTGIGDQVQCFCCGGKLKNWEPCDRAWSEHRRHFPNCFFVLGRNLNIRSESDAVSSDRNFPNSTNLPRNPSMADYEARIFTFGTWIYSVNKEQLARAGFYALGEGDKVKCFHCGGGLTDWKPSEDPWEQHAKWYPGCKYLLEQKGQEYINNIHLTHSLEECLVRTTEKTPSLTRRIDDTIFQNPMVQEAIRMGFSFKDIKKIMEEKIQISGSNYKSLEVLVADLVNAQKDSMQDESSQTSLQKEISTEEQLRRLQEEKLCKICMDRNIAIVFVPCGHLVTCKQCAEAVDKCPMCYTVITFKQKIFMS

Dihydroorotate dehydrogenase (quinone), mitochondrial (Plasmodium falciparum (isolate 3D7)), sequence (Q08210 whole entry, looked up): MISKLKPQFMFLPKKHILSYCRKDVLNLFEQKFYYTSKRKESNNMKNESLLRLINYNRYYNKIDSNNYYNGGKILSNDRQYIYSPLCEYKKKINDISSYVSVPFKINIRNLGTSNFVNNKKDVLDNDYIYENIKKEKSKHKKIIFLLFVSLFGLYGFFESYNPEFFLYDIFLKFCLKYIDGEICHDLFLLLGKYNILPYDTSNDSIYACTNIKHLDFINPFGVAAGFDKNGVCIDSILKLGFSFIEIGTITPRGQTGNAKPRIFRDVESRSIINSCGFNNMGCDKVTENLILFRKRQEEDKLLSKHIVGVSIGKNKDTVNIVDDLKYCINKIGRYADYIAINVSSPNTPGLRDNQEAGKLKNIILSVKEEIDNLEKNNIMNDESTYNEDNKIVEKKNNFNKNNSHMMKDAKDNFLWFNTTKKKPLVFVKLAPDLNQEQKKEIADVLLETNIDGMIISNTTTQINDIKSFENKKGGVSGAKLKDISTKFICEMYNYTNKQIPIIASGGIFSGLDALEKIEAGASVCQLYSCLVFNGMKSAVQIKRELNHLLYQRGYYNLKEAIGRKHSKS

Compound | z-score [1] | z-score [2] | z-score [3] | composite z-score [4] | z-score [5] | z-score [6] | z-score [7] | z-score [8] | z-score [9] | composite z-score [10]
C=CCOC(=O)[C@H]1[C@@H]2C(=O)O[C@@H](c3ccccc3)[C@@H](c3ccccc3)N2[C@@H](c2ccc(OCCOC(=O)[C@@H]3C[C@@H]4C(=O)N[C@@H](Cc5ccccc5)C(=O)N4[C@@H]3c3ccc(O)cc3)cc2)[C@]12C(=O)Nc1ccc(I)cc12 | -0.654 | 2.3 (inactive) | -1.06 (inactive) | 0.684 (inactive) | 2.75 (inactive) | 2.92 (inactive) | -0.588 (inactive) | -0.508 (inactive) | -0.721 | 0.349
CCCCCCc1nc(-c2ccc(OC)nc2)c(C)c2c1[Si](C(C)C)(C(C)C)OC2 | 0.167 | -0.121 (inactive) | 1.86 (inactive) | -3 (inactive) | 0.444 (inactive) | -0.745 (inactive) | 0.746 (inactive) | -0.0026 (inactive) | 0.781 | 0.128
C=CCNC(=O)[C@@H]1[C@H]2C(=O)O[C@H](c3ccccc3)[C@H](c3ccccc3)N2[C@H](c2ccc(O)cc2)[C@@]12C(=O)Nc1ccc(C#CC3=CCCCC3)cc12 | -0.496 | 0.233 (inactive) | -3.25 (inactive) | -0.691 (inactive) | 1.66 (inactive) | 1.28 (inactive) | -0.33 (inactive) | 0.254 (inactive) | -6.25 | 0.28
COCCOC(=O)N1C(=O)[C@@]2(c3cc(C#CCNC(N)=O)ccc31)[C@H](C(=O)Nc1nc3ccccc3s1)[C@H]1C(=O)O[C@H](c3ccccc3)[C@H](c3ccccc3)N1[C@@H]2c1ccc(O)cc1 | 0.0612 | 1.1 (inactive) | -0.355 (inactive) | 0.582 (inactive) | 0.558 (inactive) | 1.37 (inactive) | 0.0967 (inactive) | -0.211 (inactive) | -1.37 | 0.273
COC(=O)c1ccc(OC)c(/C=C\CC(OC(=O)c2ccncc2)c2ccccc2)c1 (stereo not given) | 0.887 | -2.06 (inactive) | 0.514 (inactive) | -6.33 (inactive) | 0.792 (inactive) | -2.69 (inactive) | 2.57 (inactive) | 1.49 (inactive) | 0.525 | 0.0774
COC(=O)C(CC#Cc1ccc2c(c1)[C@]1(C(=O)N2)[C@H](C(=O)N2CCCCCCC2)[C@H]2C(=O)O[C@H](c3ccccc3)[C@H](c3ccccc3)N2[C@@H]1c1ccc(OCCO)cc1)C(=O)OC | 0.883 | 1.43 (inactive) | 0.229 (inactive) | -1.22 (inactive) | 2.05 (inactive) | 0.415 (inactive) | 0.0679 (inactive) | -0.878 (inactive) | 0.0283 | 2.59
CC(C)c1ccc(NN2C(C(O)c3ccccc3)C=CC3C(=O)N(c4ccccc4)C(=O)C32)cc1 (stereo not given) | 0.685 | -1.79 (inactive) | -2.57 (inactive) | 1.25 (inactive) | 1.16 (inactive) | 1.58 (inactive) | 0.493 (inactive) | 0.289 (inactive) | 0.039 | -0.0669
CCCCCCCCCCC(O)C1C=CC2C(=O)N(C)C(=O)C2N1Nc1ccccc1 (stereo not given) | -1.83 | 0.27 (inactive) | -1.49 (inactive) | -0.205 (inactive) | 1.58 (inactive) | 1.35 (inactive) | -0.483 (inactive) | -0.54 (inactive) | -1.33 | 0.192
COCCOC(=O)N1C(=O)[C@@]2(c3cc(C#CCC(C(=O)OC)C(=O)OC)ccc31)[C@H](C(N)=O)[C@H]1C(=O)O[C@H](c3ccccc3)[C@H](c3ccccc3)N1[C@@H]2c1ccccc1OCCO | -0.0131 | -0.65 (inactive) | -1.99 (inactive) | -7.07 (inactive) | 3.05 (inactive) | -0.243 (inactive) | 0.664 (inactive) | 1.42 (inactive) | -5.51 | 0.231
COc1ccc(NN2C(C(O)c3ccc(F)cc3)C=CC3C(=O)N(C4CCCCC4)C(=O)C32)cc1 (stereo not given) | -0.598 | 0.0789 (inactive) | -0.209 (inactive) | -0.328 (inactive) | 1.68 (inactive) | 0.816 (inactive) | -0.385 (inactive) | -0.0595 (inactive) | -0.352 | -0.0726
C=CCNC(=O)[C@H]1[C@@H]2C(=O)O[C@@H](c3ccccc3)[C@@H](c3ccccc3)N2[C@@H](c2ccc(OCCO)cc2)[C@]12C(=O)N(C(=O)OCCOC)c1ccc(C#CCC(C(=O)OC)C(=O)OC)cc12 | -0.181 | 1.71 (inactive) | -0.374 (inactive) | 0.0899 (inactive) | 1.5 (inactive) | 2.76 (inactive) | 0.321 (inactive) | 0.475 (inactive) | -1.31 | 0.0899
COc1ccc(CCNC(=O)[C@@H]2c3ccccc3C(=O)N(C(C)C)[C@H]2c2ccc(CO)cc2)cc1 | 0.862 | -0.313 (inactive) | 1.35 (inactive) | 0.261 (inactive) | -0.935 (inactive) | 0.326 (inactive) | 0.364 (inactive) | 0.246 (inactive) | 1.53 | -0.178
Cc1ccc(N2C(=O)c3ccccc3[C@@H](C(=O)NCCN3CCOCC3)[C@@H]2c2ccc(CO)cc2)nc1 | 0.925 | 0.473 (inactive) | 0.544 (inactive) | 0.434 (inactive) | -0.618 (inactive) | 0.537 (inactive) | 0.193 (inactive) | 0.663 (inactive) | 0.547 | 0.0095
